Measured values published in PubChem BioAssay (NCATS).
Records with an inconclusive call do not appear. Calls of active or inactive are those of the source. The call rests on the fitted dose curve; in most records, active means well fitted activation curve with a large enough effect; inconclusive means small, poorly fitted or top-dose-only effect; inactive means no such curve, though single readings can be large or run the other way.

What follows are compounds tested against Rap guanine nucleotide exchange factor 3 (Homo sapiens) (UniProt O95398) (assay: Confirmatory qHTS for agonist of cAMP-regulated guanine nucleotide exchange factor 3 (EPAC1) (AID 1645881;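 further: EPAC1 catalysed release of BODIPY-GDP from Rap1B seen as fluorescence loss; nearly all actives have a fitted effect of over 75% in size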)). Details: EPAC1 Rap1B BODIPY-GDP exchange fluorescence; series mostly up to 154 µM.
Sequence of Rap guanine nucleotide exchange factor 3 (Homo sapiens) (O95398 whole entry, looked up): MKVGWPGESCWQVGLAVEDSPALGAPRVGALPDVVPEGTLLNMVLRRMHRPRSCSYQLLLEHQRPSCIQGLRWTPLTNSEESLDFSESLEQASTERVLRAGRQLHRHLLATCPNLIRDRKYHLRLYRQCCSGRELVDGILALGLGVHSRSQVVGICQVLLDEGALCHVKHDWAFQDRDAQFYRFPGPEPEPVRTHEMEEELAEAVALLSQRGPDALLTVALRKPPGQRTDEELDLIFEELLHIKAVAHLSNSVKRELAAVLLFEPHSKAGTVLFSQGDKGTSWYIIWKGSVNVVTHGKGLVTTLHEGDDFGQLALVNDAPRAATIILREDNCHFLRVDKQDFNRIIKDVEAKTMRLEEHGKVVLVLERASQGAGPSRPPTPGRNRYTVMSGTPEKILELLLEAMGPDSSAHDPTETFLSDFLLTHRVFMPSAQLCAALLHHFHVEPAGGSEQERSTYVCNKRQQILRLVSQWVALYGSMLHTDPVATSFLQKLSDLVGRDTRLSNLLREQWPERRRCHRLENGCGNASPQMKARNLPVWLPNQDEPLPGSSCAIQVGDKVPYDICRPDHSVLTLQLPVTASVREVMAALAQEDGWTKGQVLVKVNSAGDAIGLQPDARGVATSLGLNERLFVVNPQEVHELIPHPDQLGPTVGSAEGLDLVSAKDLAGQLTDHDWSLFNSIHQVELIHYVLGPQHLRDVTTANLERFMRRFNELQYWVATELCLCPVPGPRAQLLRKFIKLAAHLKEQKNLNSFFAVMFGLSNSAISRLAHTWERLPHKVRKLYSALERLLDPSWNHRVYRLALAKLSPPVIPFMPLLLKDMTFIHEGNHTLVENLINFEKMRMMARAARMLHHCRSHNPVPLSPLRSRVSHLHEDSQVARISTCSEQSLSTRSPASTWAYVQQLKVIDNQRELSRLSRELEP

Potency, inactive:
O=C(O)/C(=C\c1ccc(-c2ccc(F)cc2)o1)c1ccccc1
CCCCCCn1nc(C(=O)OCC(=O)c2c(N)n(C)c(=O)n(C)c2=O)c2ccccc2c1=O
COc1ccc(C(=O)Nc2ccccc2-c2nnn(CC(N)=O)n2)cc1
O=C(Cn1ncc(Cl)c(Cl)c1=O)NC(=O)NC1CCCCC1
O=C(COC(=O)c1ccc2c(c1)C(=O)N(Cc1ccncc1)C2=O)Nc1ccccc1[N+](=O)[O-]
CCc1c(O)cc(=O)n(-c2ccccc2)c1-c1ccccc1
COc1ccc(N=C2SC(C(=O)Nc3ccc(C(=O)O)cc3)CC(=O)N2Cc2cccs2)cc1 (stereo unspecified)
Cc1ccc(C)c(Cn2nc(-c3cc(C)ccc3C)ccc2=O)c1
Cc1cc2oc(=O)c(CC(=O)O)c(C)c2c2occ(-c3ccccc3)c12
Cc1cc(C)c(C)c(S(=O)(=O)N2CCCCC2C(=O)O)c1C (stereo unspecified)
C=CCn1c(=NC(=O)c2sc3ccccc3c2Cl)sc2cc(S(N)(=O)=O)ccc21
CCOC(=O)C1=C(C)N=c2s/c(=C/c3cccc([N+](=O)[O-])c3O)c(=O)n2C1c1ccccc1 (stereo unspecified)
CCN1CCc2c(sc(-n3cccc3)c2C(C)NC(=O)Nc2ccc(C(=O)OC)cc2)C1 (stereo unspecified)
CCN(C(=O)c1noc2c1COc1ccc(C)cc1-2)c1cccc(C)c1
O=C(/C=C/c1ccco1)NC(=S)Nc1cccc(-c2nc3ccccc3o2)c1
Cc1nnc(-c2ccco2)c2cn(-c3cccc(Br)c3)nc12
